# Screening data deposited in PubChem by National Center for Advancing Translational Sciences (NCATS).
# Hits are enriched below; roughly 14% of the tested compounds scored in any of these assays.
# Sm TGR inh: S. mansoni TGR enzyme inhibition; Q962Y6; purified TGR, DTNB reduction, TNB absorbance 405 nm; Potency, µM (top dose mostly 114 µM), inactives show top-dose activity change, negative = inhibition, usual class: inhibitors; hit rate 3% among 360,000; AID 485364; note: potency is the fitted concentration of half-maximal effect; nearly all actives have a fitted effect of over 60% in size
#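 Kinetic colorimetric format: TGR-catalysed, NADPH-driven DTNB reduction monitored via TNB absorbance. Enzyme dispensed at 20 nM; compound exposure 15 min at room temperature before reaction start.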
# Pf growth 96h: P. falciparum growth inhibition at 96 hours. AID 504834. P. falciparum luciferase reporter growth, 96 h. hit rate 6.9% among 320,000. Potency, µM (series often up to 28.7 µM), inactives show top-dose activity change, negative = inhibition, most hits filed as inhibitors; note: potency is the fitted concentration of half-maximal effect
#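 Infected RBCs, 2% Hct / 0.05% parasitemia final; luciferase-reporter P. falciparum; cpd 96 h, 37 C, 5% CO2; luciferase detection reagent; luminescence.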
# HCMV antiviral: human cytomegalovirus inhibition; activity change, negative = inhibition, % at 57.5 µM; AID 1259415; hit rate 4.5% among 410,000; HFF cells, HCMV-luciferase reporter, 72 h; active compounds read low; in the data active = activity change below about -60%; inconclusive = no clear call, values can overlap the other calls; inactive = above about -39%
#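 Two-dose cell screen: HFF monolayers treated with compounds and infected with luciferase-expressing HCMV at 1 PFU/cell, 72 h at 37C, then lysed for luciferase measurement.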
# Giardia FBPA inh: inhibitors of Giardia lamblia fructose-1,6-bisphosphate aldolase; A8B2U2; purified Giardia FBPA; Potency, µM (series often up to 59.6 µM), for inactives: at the top dose activity, negative = inhibition, actives largely listed as inhibitors; hit rate 0.71% among 290,000; AID 2451; note: potency is the fitted concentration of half-maximal effect; nearly all actives have a fitted effect of over 55% in size
# Target sequence (A8B2U2 whole entry, looked up): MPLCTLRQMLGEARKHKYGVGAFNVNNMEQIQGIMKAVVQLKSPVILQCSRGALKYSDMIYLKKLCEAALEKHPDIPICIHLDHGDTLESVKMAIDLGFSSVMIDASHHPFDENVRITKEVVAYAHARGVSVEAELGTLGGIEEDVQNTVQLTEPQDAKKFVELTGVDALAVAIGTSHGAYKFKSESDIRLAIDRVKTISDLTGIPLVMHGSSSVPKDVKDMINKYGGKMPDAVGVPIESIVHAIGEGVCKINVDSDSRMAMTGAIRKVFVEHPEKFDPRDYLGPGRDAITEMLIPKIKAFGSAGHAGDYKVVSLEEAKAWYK
#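 40 nM FBPA preincubated 10 min at RT with compound (up to 57.5 uM final), then substrate plus GAPDH/TPI/NAD/arsenate coupling and diaphorase/resazurin added. Fluorescence read after 20 min at RT, 525/598 nm.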
# Pf growth 48h: P. falciparum growth inhibition at 48 hours (one generation) | P. falciparum luciferase growth in erythrocytes, 48 h | Potency, µM (doses to about 28.7 µM), for the others: at the top dose activity change, negative = inhibition, usual class: inhibitors | hit rate 5.9% among 310,000 | AID 504832; note: potency is the fitted concentration of half-maximal effect
#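 Here the parasites carry a stable luciferase gene and grow inside erythrocytes in Albumax-based RPMI medium with compound for one erythrocytic cycle. Activity is scored as loss of luminescent signal.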
# The depositor's hits bear a star; ? = inconclusive; nt = no result given; [ ] = remark or other dose. Unless noted, calls come from the whole dose curve; as a rule, active = well fitted curve in the direction sought with a large enough effect; inconclusive = small, poorly fitted or top-dose-only effect, or another doubt; inactive = no such curve, though single readings can be large; an effect the other way counts as inactive or inconclusive. % is set by controls: 0 for no effect and ±100 for the full control effect.
SMILES,Sm TGR inh,Pf growth 96h,HCMV antiviral,Giardia FBPA inh,Pf growth 48h
COc1ccccc1NC(=O)N1CC(=O)Nc2sc3c(c2C1c1ccccc1)CCCC3 (centres undefined),-7%,nt,6,nt,nt
Cc1ccc(NC(=O)c2sc3nc(-c4ccc(F)cc4)cn3c2C)c(C)c1,2%,nt,6,nt,nt
O=C(c1ccc(CS(=O)Cc2ccc(Cl)cc2)o1)N1CCN(c2ccccn2)CC1 (centres undefined),?,10µM*,-30,-1%,-27%
CNC(=S)N(CCN(C)C)Cc1cc2cc3c(cc2[nH]c1=O)OCO3,53%,-26%,23,6%,-11%
COC(=O)c1sccc1NC(=O)/C=C\c1ccc(Cl)cc1Cl,5%,57%,61,-2%,nt
O=[N+]([O-])/C(C(=C(Cl)Cl)N1CCOCC1)=C1\NCCO1,-1%,15%,13,2%,-3%
COc1ccc(OCC(=O)N2CCc3c([nH]c4ccccc34)C2c2ccccn2)cc1 (centres undefined),2%,?,-70*,-8%,-10%
Clc1ccccc1-c1ccc(/C=N/Nc2nncc(-c3ccccc3)n2)o1,-2%,30%,28,-4%,18%
Cc1ccc(-c2onc3ccc(C=O)cc23)cc1,45µM*,194%,19,-3%,nt
Cc1ccc(S(=O)(=O)N(C)c2ccccc2C(=O)N2CCCC2)cc1,-6%,?,-6,nt,-15%
CN1CCN(CCCNC(=O)c2cn(C)c3ccc(S(=O)(=O)N(C)C)cc3c2=O)CC1,-21%,?,11,6%,nt
CCOC(=O)C(N)CSC1CC(=O)N(c2ccc(C(=O)OC)cc2)C1=O (centres undefined),?,5.2µM*,1,4%,54%
O=C(Nc1ccccc1N1CCCCC1)C1CCN(C(=O)c2ccc(Cl)cc2)CC1,-1%,0%,-20,nt,?
CC(C)(C)c1ccccc1NC(=O)CSc1nc(-c2cccs2)cc(C(F)(F)F)n1,-7%,nt,?,nt,nt
COc1ccc(CCN(C)CC(O)COC(c2ccc(F)cc2)c2ccc(F)cc2)cc1OC (centres undefined),-3%,10µM*,3,-6%,13µM*
CC(C)OCCCn1c(=O)c2ccccc2n2c(CCC(=O)NC3CCN(Cc4ccccc4)CC3)nnc12,1%,15µM*,-14,-19%,?
COc1ccc(OC)c(N(CC(=O)NCc2ccccc2)S(=O)(=O)c2ccc(OC)c(OC)c2)c1,25µM*,-15%,-24,nt,-20%
O=C(NCc1cccs1)O[C@H]1CC[C@@]23CCCN2C(=O)CCC[C@H]3[C@H]1Cc1ccccc1,nt,nt,-14,nt,nt
CC1(C)CCC[C@@](C)([C@H]2CC[C@]3(C)[C@@H]2[C@H](O)C[C@@H]2[C@@]4(C)CC[C@H](O)C(C)(C)[C@@H]4CC[C@]23C)O1,nt,nt,nt,-2%,nt
Cc1ccc(S(=O)(=O)Nc2cccc(C(=O)NCCN3CCOCC3)c2)cc1F,0%,-29%,-24,nt,-18%
CCC(CO)Oc1cc(NCc2ccc(OC)cc2)c2ncn(C(C)C)c2c1 (centres undefined),-12%,?,16,nt,15µM*
COc1ccc(-c2[nH]ncc2CN2CCC(c3ccncc3)CC2)cc1F,0%,-7%,17,5%,2%
COc1ccc(C)cc1NC(=O)CSc1nnc(COc2ccc(Cl)cc2)n1Cc1ccco1,?,?,-84*,9%,?
Cc1ccc(OCC(=O)N(Cc2ccco2)Cc2ccco2)cc1C,-8%,nt,-12,nt,nt
C=CCOc1ccccc1CNCc1ccc(F)cc1,-8%,2.3µM*,-26,-1%,-13%
SMILES,Sm TGR inh,Pf growth 96h,HCMV antiviral,Giardia FBPA inh,Pf growth 48h
CCOc1cc(NC(=O)C2CC2)c(OCC)cc1NC(=O)c1ccccn1,-19%,nt,-26,-20%,15µM*
O=C(Nc1ccccc1)N1CCC2(CCNCC2)CC1,nt,nt,nt,0%,nt
Cc1c(Cl)cccc1NC(=O)c1cc2sccc2n1Cc1ccc(F)cc1,8%,nt,-16,nt,nt
O=[N+]([O-])c1cc([N+](=O)[O-])c(Oc2ccc(Cl)c3cccnc23)cc1NN1CCCCC1,-18%,1.5µM*,-20,-4%,?
Cc1cc2ccccn2c1C(=O)c1ccc([N+](=O)[O-])o1,?,?,-66*,-10%,-28%
Cc1ccc(S(=O)(=O)N2CCN(C(=O)CN3C(=O)c4ccccc4C3=O)CC2)c(C)c1,-5%,22%,-28,nt,30%
CCCCC[C@]12Cc3ccccc3C(O1)C1=C(CC(C)(C)CC1=O)O2,-10%[22.9 µM],?,nt,6%[12.9 µM],34%[5.75 µM]
Cc1ccc(CN2CCNC(=O)C2CC(=O)N(C)CCc2ccccc2)cc1 (centres undefined),-20%,7.4µM*,-9,-8%,?
COc1ccc(/C=N\Nc2ccc([N+](=O)[O-])cc2[N+](=O)[O-])c(C(=O)O)c1OC,8.9µM*,-6%,-27,16%,99%
Cc1ccc(CSCC(=O)Nc2ccccc2C(=O)O)cc1,8%,2.1µM*,-79*,-12%,44%
CCOC(=O)c1sc(NC(=S)NC(=O)C2CCCC2)cc1C,-7%,9.3µM*,76,-15%,?
COCCNC(=S)N/N=C(\C)c1ccc(Cl)c(Cl)c1Cl,-2%,?,3,-5%,-18%
COc1ccc(C)cc1NC(=O)C1CCCN(S(=O)(=O)c2cccc3cccnc23)C1 (centres undefined),8%,?,nt,-5%,?
CCOc1cc(NC(=S)NC)c(OCC)cc1NC(=O)c1ccc(OC)cc1,-30%,28%,?,-23%,-15%
CN(CC(=O)Nc1cccc(F)c1)C(=O)c1ccc(-c2ccc(Cl)cc2)o1,?,1.7µM*,11,nt,1.9µM*
Cc1cccc(NC(=O)c2cc(S(=O)(=O)N3CCOCC3)cn2C)c1C,-5%,6.6µM*,9,-1%,7%
CCOc1ccc(NC(=S)Nc2ccc(Br)cc2Cl)cc1,-27%,-12%,?,-7%,0%
Cc1ccc(-c2nc3cc(N)ccc3o2)cc1Br,-4%,4.7µM*,48,6%,88%
CCc1nc2c(OCC(=O)C(C)(C)C)cccn2c1N(C=O)Cc1ccccc1,nt,nt,-2,nt,nt
CC(C)CC(C(=O)N1CCOCC1)N1Cc2ccccc2C1=O (centres undefined),3%,-2%,10,4%,459%
O=C(c1cccc(F)c1)N1CCC2(CCN(Cc3ccccc3)CC2)CC1,nt,nt,nt,8%,nt
O=C1c2ccccc2NC(c2ccc3c(c2)OCO3)N1O (centres undefined),-2%,0.37µM*,61,1%,-26%
